# Assays:
# Test in all cases: DAPPL (digital affinity profiling via proximity ligation, sequencing); 10 mM Tris-HCl pH 7.5, 50 mM NaCl, 1 mM DTT, 4% glycerol, room temperature, 30 min; GST-TFs on glutathione beads, 16-mer random dsDNA library, 0.1% formaldehyde crosslink after washing; high values mean tight binding
# FEV = biological target: T1, FEV (Homo sapiens, UniProt Q99581 1-238); details: protein: recombinant; tags: N-terminal GST; dsDNA, one strand shown
# T1 sequence: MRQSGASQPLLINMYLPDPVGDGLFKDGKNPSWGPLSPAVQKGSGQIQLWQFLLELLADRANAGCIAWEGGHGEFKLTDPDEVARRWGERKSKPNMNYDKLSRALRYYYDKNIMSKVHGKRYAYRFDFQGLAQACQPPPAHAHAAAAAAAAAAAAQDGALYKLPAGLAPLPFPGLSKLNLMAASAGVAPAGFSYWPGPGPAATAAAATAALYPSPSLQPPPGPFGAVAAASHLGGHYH
# In short: (§1)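 Each value of binding signal is a hexamer's read frequency for a factor divided by the same hexamer's frequency in the tag-only sample. Barcoded, bead-captured GST fusions of human transcription factors made in yeast were pooled with that sample and incubated with 200 nmole of a random double-stranded 16-mer DNA library in Tris/NaCl/DTT/glycerol buffer at room temperature for 30 min. Washing, 0.1% formaldehyde crosslinking, proximity ligation, PCR and Illumina NextSeq500 sequencing followed.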
# ETV5 = ETV5 (Homo sapiens, UniProt P41161 1-510); details: protein: recombinant; tags: N-terminal GST; dsDNA, one strand shown
# Chain of ETV5 (P41161 whole entry): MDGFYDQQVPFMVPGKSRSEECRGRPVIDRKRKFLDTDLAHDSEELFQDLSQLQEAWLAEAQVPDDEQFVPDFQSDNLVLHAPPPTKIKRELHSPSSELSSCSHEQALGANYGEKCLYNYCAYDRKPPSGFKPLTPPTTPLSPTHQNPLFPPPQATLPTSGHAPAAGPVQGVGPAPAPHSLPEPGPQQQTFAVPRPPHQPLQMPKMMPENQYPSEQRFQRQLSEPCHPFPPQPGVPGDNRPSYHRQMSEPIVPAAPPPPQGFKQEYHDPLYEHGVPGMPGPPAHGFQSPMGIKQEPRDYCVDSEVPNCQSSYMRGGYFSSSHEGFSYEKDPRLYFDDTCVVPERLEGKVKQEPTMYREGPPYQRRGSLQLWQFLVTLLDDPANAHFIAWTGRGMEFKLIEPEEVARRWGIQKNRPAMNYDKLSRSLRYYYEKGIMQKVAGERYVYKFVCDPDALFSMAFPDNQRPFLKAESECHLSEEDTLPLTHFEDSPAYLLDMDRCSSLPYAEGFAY
# In short: as §1
# HSF1 = HSF1 (Homo sapiens, UniProt Q00613 1-529); details: protein: recombinant; tags: N-terminal GST; chain copies: 3; dsDNA, one strand shown
# Chain of HSF1 (Q00613 whole entry): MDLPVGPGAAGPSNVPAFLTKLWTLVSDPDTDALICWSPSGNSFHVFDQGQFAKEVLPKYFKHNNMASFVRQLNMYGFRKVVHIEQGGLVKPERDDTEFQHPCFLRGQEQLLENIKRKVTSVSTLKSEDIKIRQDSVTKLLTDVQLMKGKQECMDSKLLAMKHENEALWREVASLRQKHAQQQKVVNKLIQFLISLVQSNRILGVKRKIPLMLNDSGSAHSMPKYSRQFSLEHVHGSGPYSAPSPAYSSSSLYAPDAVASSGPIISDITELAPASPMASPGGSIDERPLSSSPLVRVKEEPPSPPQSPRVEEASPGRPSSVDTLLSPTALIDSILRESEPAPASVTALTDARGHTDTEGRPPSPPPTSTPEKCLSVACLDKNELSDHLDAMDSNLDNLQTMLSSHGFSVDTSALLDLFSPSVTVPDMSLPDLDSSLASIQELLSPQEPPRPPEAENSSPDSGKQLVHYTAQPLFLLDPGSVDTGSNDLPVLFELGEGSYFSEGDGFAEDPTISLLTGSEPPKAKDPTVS
# In short: as §1
# SPIC = biological target: T2, SPIC (Homo sapiens, UniProt Q8N5J4 1-248); details: protein: recombinant; tags: N-terminal GST; dsDNA, one strand shown
# T2 sequence: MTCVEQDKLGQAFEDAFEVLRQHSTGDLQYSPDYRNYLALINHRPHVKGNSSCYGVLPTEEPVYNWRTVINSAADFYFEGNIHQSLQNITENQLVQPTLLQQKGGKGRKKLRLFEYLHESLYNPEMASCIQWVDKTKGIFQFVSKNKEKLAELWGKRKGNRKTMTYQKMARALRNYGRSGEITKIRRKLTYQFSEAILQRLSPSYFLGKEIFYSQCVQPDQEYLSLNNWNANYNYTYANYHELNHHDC
# In short: as §1
# ELF4 = ELF4 (Homo sapiens, UniProt Q99607 1-663); details: protein: recombinant; tags: N-terminal GST; dsDNA, one strand shown
# Chain of ELF4 (Q99607 whole entry): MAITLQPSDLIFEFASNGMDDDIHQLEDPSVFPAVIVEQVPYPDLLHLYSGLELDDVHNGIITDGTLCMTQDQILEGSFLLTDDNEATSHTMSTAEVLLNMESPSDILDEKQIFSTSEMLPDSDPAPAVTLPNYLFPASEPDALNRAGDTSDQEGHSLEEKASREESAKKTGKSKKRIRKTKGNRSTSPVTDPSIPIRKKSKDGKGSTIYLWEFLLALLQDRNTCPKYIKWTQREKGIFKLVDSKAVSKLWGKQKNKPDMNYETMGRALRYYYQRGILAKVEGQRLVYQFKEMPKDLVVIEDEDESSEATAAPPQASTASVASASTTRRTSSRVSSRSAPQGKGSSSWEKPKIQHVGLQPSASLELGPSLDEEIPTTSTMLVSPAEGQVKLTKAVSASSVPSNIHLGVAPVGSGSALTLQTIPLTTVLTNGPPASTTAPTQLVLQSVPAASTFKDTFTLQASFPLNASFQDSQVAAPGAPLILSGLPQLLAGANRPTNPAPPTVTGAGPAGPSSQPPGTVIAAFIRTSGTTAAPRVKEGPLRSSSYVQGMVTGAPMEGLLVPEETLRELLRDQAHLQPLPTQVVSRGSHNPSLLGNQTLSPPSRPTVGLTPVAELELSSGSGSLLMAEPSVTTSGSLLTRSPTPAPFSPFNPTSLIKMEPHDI
# In short: as §1
# ELK4 = biological target: T3, ELK4 (Homo sapiens, UniProt P28324-2 1-405); details: protein: recombinant; tags: N-terminal GST; dsDNA, one strand shown
# T3 sequence: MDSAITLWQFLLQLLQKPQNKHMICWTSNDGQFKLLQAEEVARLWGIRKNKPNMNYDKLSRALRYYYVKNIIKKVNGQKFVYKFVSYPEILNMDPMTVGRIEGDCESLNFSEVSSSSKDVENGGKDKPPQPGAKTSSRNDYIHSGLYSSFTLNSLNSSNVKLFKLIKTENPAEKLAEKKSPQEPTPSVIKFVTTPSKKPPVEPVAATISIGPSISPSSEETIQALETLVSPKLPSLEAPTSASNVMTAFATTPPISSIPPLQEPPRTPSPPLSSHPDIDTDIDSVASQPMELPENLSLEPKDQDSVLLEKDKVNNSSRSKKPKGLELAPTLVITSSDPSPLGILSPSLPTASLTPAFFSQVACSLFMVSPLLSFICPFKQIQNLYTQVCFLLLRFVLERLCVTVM
# In short: as §1
# ETV2 = biological target: T4, ETV2 (Homo sapiens, UniProt O00321 1-342); details: protein: recombinant; tags: N-terminal GST; dsDNA, one strand shown
# T4 sequence: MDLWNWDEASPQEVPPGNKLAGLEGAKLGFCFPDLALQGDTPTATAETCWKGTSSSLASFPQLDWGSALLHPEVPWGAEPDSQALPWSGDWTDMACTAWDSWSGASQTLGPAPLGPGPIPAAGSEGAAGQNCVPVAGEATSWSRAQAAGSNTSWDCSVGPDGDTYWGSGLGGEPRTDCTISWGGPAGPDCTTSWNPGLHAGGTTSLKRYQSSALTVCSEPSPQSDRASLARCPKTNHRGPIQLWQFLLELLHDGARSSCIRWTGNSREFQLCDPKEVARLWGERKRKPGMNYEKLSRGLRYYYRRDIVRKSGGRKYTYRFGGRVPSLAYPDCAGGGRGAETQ
# In short: as §1
# ELF3 = biological target: T5, ELF3 (Homo sapiens, UniProt P78545 1-371); details: protein: recombinant; tags: N-terminal GST; dsDNA, one strand shown
# T5 sequence: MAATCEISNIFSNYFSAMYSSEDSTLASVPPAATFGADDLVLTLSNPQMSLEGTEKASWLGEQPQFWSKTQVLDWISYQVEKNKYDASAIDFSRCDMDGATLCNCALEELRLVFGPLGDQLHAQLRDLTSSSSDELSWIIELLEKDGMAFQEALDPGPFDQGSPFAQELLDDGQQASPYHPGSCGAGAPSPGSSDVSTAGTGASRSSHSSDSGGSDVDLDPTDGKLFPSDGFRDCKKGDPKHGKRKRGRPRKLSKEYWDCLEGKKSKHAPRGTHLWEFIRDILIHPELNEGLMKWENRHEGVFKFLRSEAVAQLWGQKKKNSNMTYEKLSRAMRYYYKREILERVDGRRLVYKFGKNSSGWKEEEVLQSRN
# In short: as §1
# CRX = CRX (Homo sapiens, UniProt O43186 1-299); details: protein: recombinant; tags: N-terminal GST; dsDNA, one strand shown
# Chain of CRX (O43186 whole entry): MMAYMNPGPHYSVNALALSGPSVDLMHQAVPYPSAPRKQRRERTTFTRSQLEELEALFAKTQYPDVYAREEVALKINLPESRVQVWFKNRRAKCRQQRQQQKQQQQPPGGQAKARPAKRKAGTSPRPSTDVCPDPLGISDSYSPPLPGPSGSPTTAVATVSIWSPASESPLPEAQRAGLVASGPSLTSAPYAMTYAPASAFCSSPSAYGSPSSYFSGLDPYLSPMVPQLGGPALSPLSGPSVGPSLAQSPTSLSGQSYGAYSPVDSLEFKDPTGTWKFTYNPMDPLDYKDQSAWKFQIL
# In short: as §1
# ETV1 = ETV1 (Homo sapiens, UniProt P50549 1-477); details: protein: recombinant; tags: N-terminal GST; dsDNA, one strand shown
# Chain of ETV1 (P50549 whole entry): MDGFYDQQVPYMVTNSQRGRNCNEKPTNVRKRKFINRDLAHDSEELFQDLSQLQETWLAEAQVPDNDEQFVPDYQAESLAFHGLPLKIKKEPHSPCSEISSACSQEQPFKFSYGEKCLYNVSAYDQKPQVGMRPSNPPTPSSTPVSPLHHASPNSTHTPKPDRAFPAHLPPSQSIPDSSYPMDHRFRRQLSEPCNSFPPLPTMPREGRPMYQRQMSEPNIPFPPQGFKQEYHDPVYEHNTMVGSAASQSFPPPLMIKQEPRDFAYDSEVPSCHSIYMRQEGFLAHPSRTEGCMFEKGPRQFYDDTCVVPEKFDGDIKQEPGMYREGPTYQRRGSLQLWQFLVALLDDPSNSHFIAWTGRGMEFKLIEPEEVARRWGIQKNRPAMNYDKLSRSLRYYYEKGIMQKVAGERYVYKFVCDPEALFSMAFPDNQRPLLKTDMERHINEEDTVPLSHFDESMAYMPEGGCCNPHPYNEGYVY
# In short: as §1
# ERF = biological target: T6, ERF (Homo sapiens, UniProt P50548 1-548); details: protein: recombinant; tags: N-terminal GST; dsDNA, one strand shown
# T6 sequence: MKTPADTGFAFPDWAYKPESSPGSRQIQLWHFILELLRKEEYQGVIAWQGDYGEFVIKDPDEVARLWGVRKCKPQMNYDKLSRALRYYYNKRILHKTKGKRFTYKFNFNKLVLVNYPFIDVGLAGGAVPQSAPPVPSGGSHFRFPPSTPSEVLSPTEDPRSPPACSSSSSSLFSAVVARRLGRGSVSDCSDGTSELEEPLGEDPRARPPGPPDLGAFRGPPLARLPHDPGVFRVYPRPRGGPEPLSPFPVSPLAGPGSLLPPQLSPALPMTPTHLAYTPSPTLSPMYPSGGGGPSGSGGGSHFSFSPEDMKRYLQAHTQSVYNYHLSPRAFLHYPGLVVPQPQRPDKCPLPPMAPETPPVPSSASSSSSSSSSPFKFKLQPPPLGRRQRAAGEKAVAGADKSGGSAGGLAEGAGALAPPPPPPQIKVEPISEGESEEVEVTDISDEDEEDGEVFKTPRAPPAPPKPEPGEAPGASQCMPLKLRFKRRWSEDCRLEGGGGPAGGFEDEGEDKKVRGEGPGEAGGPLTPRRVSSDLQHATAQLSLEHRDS
# In short: as §1
# ETV3L = biological target: T7, ETV3L (Homo sapiens, UniProt Q6ZN32 1-361); details: protein: recombinant; tags: N-terminal GST; dsDNA, one strand shown
# T7 sequence: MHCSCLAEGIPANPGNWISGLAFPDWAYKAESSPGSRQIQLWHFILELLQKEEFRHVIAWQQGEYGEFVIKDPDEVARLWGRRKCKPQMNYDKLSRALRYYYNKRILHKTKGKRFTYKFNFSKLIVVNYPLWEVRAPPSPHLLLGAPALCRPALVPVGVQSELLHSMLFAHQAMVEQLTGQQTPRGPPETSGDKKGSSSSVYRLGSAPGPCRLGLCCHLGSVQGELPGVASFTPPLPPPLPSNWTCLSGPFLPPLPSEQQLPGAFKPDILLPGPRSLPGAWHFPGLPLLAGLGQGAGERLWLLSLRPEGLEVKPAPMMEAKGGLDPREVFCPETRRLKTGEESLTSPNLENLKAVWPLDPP
# In short: as §1
# ETS2 = biological target: T8, ETS2 (Homo sapiens, UniProt P15036 1-469); details: protein: recombinant; tags: N-terminal GST; dsDNA, one strand shown
# T8 sequence: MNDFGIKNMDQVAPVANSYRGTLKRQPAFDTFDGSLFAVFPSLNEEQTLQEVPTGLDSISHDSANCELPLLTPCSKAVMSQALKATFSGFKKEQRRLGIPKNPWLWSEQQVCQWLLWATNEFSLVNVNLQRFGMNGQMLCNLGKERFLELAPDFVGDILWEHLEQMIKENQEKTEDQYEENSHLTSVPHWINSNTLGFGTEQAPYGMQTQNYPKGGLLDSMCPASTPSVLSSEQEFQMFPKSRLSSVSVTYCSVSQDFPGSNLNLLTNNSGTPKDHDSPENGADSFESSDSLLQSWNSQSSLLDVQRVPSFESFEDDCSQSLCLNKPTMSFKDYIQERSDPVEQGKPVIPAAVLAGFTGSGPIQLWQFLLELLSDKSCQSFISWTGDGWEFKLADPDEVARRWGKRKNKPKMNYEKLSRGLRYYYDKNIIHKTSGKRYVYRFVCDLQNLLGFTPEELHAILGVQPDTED
# In short: as §1
# SPDEF = biological target: T9, SPDEF (Homo sapiens, UniProt O95238 1-335); details: protein: recombinant; tags: N-terminal GST; dsDNA, one strand shown
# T9 sequence: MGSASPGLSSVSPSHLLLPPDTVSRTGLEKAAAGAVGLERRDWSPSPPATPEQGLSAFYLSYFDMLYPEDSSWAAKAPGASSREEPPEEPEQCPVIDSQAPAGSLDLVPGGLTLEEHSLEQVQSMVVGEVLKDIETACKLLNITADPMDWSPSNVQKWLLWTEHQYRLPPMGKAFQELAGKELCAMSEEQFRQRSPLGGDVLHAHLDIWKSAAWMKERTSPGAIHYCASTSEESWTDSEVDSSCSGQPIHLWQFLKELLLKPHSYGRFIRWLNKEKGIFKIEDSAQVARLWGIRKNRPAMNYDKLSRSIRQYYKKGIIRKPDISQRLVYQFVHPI
# In short: as §1
# ETV7 = biological target: T10, ETV7 (Homo sapiens, UniProt Q9Y603 1-341); details: protein: recombinant; tags: N-terminal GST; dsDNA, one strand shown
# T10 sequence: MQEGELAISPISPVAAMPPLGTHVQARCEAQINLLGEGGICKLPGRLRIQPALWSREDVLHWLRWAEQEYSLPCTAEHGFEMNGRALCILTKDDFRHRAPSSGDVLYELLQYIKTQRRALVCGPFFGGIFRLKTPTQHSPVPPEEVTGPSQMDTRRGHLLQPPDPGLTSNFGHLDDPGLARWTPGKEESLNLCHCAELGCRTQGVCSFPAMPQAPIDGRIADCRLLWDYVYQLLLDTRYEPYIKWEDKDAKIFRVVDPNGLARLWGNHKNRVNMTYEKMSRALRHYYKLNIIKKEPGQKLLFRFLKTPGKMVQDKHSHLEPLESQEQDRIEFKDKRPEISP
# In short: as §1
# ELF5 = biological target: T11, ELF5 (Homo sapiens, UniProt Q9UKW6-2 1-255); details: protein: recombinant; tags: N-terminal GST; dsDNA, one strand shown
# T11 sequence: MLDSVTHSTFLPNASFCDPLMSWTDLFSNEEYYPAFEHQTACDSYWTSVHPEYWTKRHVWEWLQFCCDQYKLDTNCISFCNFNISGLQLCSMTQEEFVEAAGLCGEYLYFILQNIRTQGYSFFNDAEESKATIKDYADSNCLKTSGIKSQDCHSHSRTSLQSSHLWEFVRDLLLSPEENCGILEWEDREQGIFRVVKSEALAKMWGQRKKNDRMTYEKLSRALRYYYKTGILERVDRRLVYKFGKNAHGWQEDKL
# In short: as §1
# ETV3 = biological target: T12, ETV3 (Homo sapiens, UniProt P41162-2 1-143); details: protein: recombinant; tags: N-terminal GST; dsDNA, one strand shown
# T12 sequence: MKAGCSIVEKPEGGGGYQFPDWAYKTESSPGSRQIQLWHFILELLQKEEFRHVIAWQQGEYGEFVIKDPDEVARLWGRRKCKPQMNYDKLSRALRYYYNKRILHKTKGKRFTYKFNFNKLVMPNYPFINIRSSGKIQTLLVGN
# In short: as §1
# ETV6 = ETV6 (Homo sapiens, UniProt P41212 1-452); details: protein: recombinant; tags: N-terminal GST; dsDNA, one strand shown
# Chain of ETV6 (P41212 whole entry): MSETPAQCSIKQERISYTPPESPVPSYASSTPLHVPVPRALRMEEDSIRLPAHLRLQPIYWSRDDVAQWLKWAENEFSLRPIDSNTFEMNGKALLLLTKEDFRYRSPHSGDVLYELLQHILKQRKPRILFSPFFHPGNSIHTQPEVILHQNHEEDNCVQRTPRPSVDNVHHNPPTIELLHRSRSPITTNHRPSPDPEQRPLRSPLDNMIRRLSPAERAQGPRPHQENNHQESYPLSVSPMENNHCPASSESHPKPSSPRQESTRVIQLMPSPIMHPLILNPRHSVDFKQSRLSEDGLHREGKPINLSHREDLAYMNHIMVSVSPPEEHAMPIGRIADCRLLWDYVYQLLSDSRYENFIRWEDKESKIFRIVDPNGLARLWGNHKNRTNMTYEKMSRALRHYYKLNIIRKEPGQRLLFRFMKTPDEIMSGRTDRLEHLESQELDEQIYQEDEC
# In short: as §1
sequence,measurement,setting,value
AAAGAC,binding signal,FEV,"1.06 fold enrichment (6-mer frequency, TF over GST control)"
same,binding signal,ETV5,"1.05 fold enrichment (6-mer frequency, TF over GST control)"
same,binding signal,HSF1,"1.11 fold enrichment (6-mer frequency, TF over GST control)"
same,binding signal,SPIC,"1.01 fold enrichment (6-mer frequency, TF over GST control)"
same,binding signal,ELF4,"1.04 fold enrichment (6-mer frequency, TF over GST control)"
same,binding signal,ELK4,"1.04 fold enrichment (6-mer frequency, TF over GST control)"
same,binding signal,ETV2,"1.03 fold enrichment (6-mer frequency, TF over GST control)"
same,binding signal,ELF3,"1.01 fold enrichment (6-mer frequency, TF over GST control)"
same,binding signal,CRX,"1.13 fold enrichment (6-mer frequency, TF over GST control)"
same,binding signal,ETV1,"1.03 fold enrichment (6-mer frequency, TF over GST control)"
same,binding signal,ERF,"1.08 fold enrichment (6-mer frequency, TF over GST control)"
same,binding signal,ETV3L,"1.06 fold enrichment (6-mer frequency, TF over GST control)"
same,binding signal,ETS2,"1.12 fold enrichment (6-mer frequency, TF over GST control)"
same,binding signal,SPDEF,"1.01 fold enrichment (6-mer frequency, TF over GST control)"
same,binding signal,ETV7,"1.03 fold enrichment (6-mer frequency, TF over GST control)"
same,binding signal,ELF5,"1.03 fold enrichment (6-mer frequency, TF over GST control)"
same,binding signal,ETV3,"1.01 fold enrichment (6-mer frequency, TF over GST control)"
same,binding signal,ETV6,"1.16 fold enrichment (6-mer frequency, TF over GST control)"

# Source: article PMC7862700, “An all-to-all approach to the identification of sequence-specific readers for epigenetic DNA modifications on cytosine”
